A number with no mark means an inactive call. The call rests on the fitted dose curve; in most records, active means well fitted curve in the direction sought with a large enough effect; inactive means no such curve, though single readings can be large or run the other way.

This assay has as its target Lysosomal alpha-glucosidase (Homo sapiens) (UniProt P10253). The experiment in a line: qHTS Assay for Inhibitors and Activators of N370S glucocerebrosidase as a Potential Chaperone Treatment of Gaucher Disease: Alpha-Glucosidase Counterscreen. The following applies: purified human alpha-glucosidase, 4MU-alpha-glucoside fluorescence. The source says: NIH Chemical Genomics Center [NCGC] NIH Molecular Libraries Probe Production Centers Network [MLPCN] MLPCN Grant: MH086442-01 Assay Submitter (PI): Wei Zheng Glucocerebrosidase (GC) catalyzes the hydrolysis of beta-glucocerebroside to glucose and ceramide in lysosomes. Mutations in the glucocerebrosidase gene result in Gaucher disease, an autosomal recessive lysosomal storage disorder. Many of the mutations encountered in patients with Gaucher disease are missense alterations that may cause misfolding, decreased stability and/or mistrafficking of this lysosomal protein. […] These inhibitors include iminosugar analogs and three non-iminosugar inhibitors identified from a previous HTS of 62,000 compounds with the wild type recombinant enzyme. However, the enhancement of enzyme activity by the chaperone action of an enzyme inhibitor must be balanced against the direct inhibition of the enzyme. An enzyme activator could also function as a chaperone by binding to the enzyme and helping to correct its misfolding and mistrafficking. While activators for GC have not yet been identified, they may have better therapeutic potential than inhibitors. Therefore the discovery and development of chemical activators may provide a new strategy for the chaperone therapy. To characterize compound selectivity, selected hits from the primary screen were screened against purified alpha-glucosidase, a related sugar hydrolase. Alpha-glucosidase is responsible for hydrolysis of terminal, non-reducing 1,4-linked alpha-D-glucose residues with release of alpha-D-glucose.
NCGC Assay Protocol Summary: This is a fluorogenic enzyme assay with 4-methylumbelliferyl-alpha-D-[…] as the substrate and human alpha-glucosidase as the enzyme preparation. Upon the hydrolysis of this fluorogenic substrate, the resulting product, 1. 4-methyllumbelliferone, can be excited at 365 nm and emits at 440 nm which can be detected by a standard fluorescence plate reader. Data were normalized to the controls for basal activity (without enzyme) and 100% activity (with enzyme). The AC50 values were determined from concentration-response data modeled with the standard Hill equation. Assay buffer: 50 mM citric acid (titrated with potassium phosphate to pH 5.0), 0.005% Tween-20, pH 5.0. (pH 5.0 is an optimal condition for this enzyme assay) 1536-well assay protocol for the human alpha-glucosidase: (1) Add 2 ul/well of enzyme (4 nM final) (2) Add 23 nL compounds in DMSO solution. The final titration was 0.7 nM to 77 uM. (3) Add 1 ul of substrate (400 uM final) (4) Incubate at room temperature for 20 min. (5) Add 2 ul stop solution (1M NaOH and 1M Glycine mixture, pH 10) (6) Detect the assay plate in a ViewLux plate reader (PerkinElmer) with Ex=365 nm and Em=440nm. Keywords: Alpha-glucosidase, Pompe Disease, pharmacological chaperone, chaperone therapy, high throughput screening, alpha-glucosidase inhibitor, MLSMR, MLSCN, NIH Roadmap, qHTS and NCGC
On the technique in general: qHTS replaces the single test concentration by a dilution series.
Turning to `O=S(=O)(c1ccccc1)N1CCN(c2nc(-c3cccs3)nc3ccccc23)CC1`, the max response was -12.9%.

For the molecule `O=S(=O)(c1ccccc1Cl)N1CCN(c2nc(-c3cccs3)nc3ccccc23)CC1`, the max response is -12.9%.

On to `O=S(=O)(c1cccc(C(F)(F)F)c1)N1CCN(c2nc(-c3ccccc3)nc3ccccc23)CC1`, for which the max response is -12.7%.

Regarding `O=[N+]([O-])c1ccc(S(=O)(=O)N2CCN(c3nc(-c4cccs4)nc4ccccc34)CC2)cc1`, the max response was -5.9%.

Regarding `NS(=O)(=O)c1ccc(S(=O)(=O)N2CCN(c3nc(-c4cccs4)nc4ccccc34)CC2)cc1`, the max response was -10.5%.

For `S=C(NCCCc1cnc[nH]1)NCCCN(Cc1ccc(Cl)c(Cl)c1)c1ccc(Br)cn1`, the max response is -4.15%.

On to `O=S(=O)(c1ccc(Cl)cc1)N1CCN(c2nc(-c3cccc(Br)c3)nc3ccccc23)CC1`, for which the max response was -4.16%.

For the molecule `O=S(=O)(c1ccc(Cl)cc1)N1CCN(c2nc(-c3ccccc3)nc3ccccc23)CC1`, the max response is -10.6%.

Regarding `O=S(=O)(c1ccc2c(c1)OCCO2)N1CCN(c2nc(-c3ccccc3)nc3ccccc23)CC1`, the max response was -3.22%.

On to `CC(C)(C)c1ccc(S(=O)(=O)N2CCN(c3nc(-c4ccccc4)nc4ccccc34)CC2)cc1`, for which the max response is -7.51%.

For the molecule `O=S(=O)(c1ccc(OC(F)(F)F)cc1)N1CCN(c2nc(-c3ccccc3)nc3ccccc23)CC1`, the max response is -5.72%.

Regarding `O=S(=O)(c1ccc(Cl)cc1)N1CCN(c2nc(-c3ccc(Cl)cc3)nc3ccccc23)CC1`, the max response was 1.68%.

In the case of `O=S(=O)(c1ccc(F)cc1)N1CCN(c2nc(-c3cccc(Br)c3)nc3ccccc23)CC1`, the max response was -5.01%.

On to `O=S(=O)(c1ccccc1F)N1CCN(c2nc(-c3cccs3)nc3ccccc23)CC1`, for which the max response was -14.1%.

Regarding `O=S(=O)(c1ccc(C(F)(F)F)cc1)N1CCN(c2nc(-c3ccccc3)nc3ccccc23)CC1`, the max response is -6.24%.

`COc1ccc(S(=O)(=O)N2CCN(c3nc(-c4cccs4)nc4ccccc34)CC2)cc1`: the max response was -3.66%.

`CCOC(=O)c1ccc(S(=O)(=O)N2CCN(c3nc(-c4ccccc4)nc4ccccc34)CC2)cc1`: the max response is -5.28%.

As for `O=[N+]([O-])c1ccc(S(=O)(=O)N2CCN(c3nc(-c4ccccc4)nc4ccccc34)CC2)cc1`, the max response was -3.59%.

Consider `N#Cc1ccc(S(=O)(=O)N2CCN(c3nc(-c4ccccc4)nc4ccccc34)CC2)cc1`, for which the max response was -5.2%.

With `O=S(=O)(c1ccccc1Br)N1CCN(c2nc(-c3cccs3)nc3ccccc23)CC1`, the max response is -2.87%.

Turning to `O=S(=O)(c1cccc(C(F)(F)F)c1)N1CCN(c2nc(-c3cccs3)nc3cc(Cl)ccc23)CC1`, the max response is -7.27%.

For `O=S(=O)(c1ccc2c(c1)OCCO2)N1CCN(c2nc(-c3cccs3)nc3ccccc23)CC1`, the max response was -3.67%.

`CC(C)(C)c1ccc(S(=O)(=O)N2CCN(c3nc(-c4cccs4)nc4ccccc34)CC2)cc1`: the max response is -6.75%.

`COc1ccc(-c2nc(N3CCN(S(=O)(=O)c4ccccc4)CC3)c3ccccc3n2)cc1`: the max response was -7.46%.

Consider `O=S(=O)(c1cccc(Cl)c1)N1CCN(c2nc(-c3ccccc3)nc3ccccc23)CC1`, for which the max response was -3.54%.

On to `CC(=O)c1ccc(S(=O)(=O)N2CCN(c3nc(-c4ccccc4)nc4ccccc34)CC2)cc1`, for which the max response was -3.56%.

For `Cc1ccc(S(=O)(=O)N2CCN(c3nc(-c4cccs4)nc4ccccc34)CC2)cc1`, the max response is -8.42%.

With `Cc1ccc(S(=O)(=O)N2CCN(c3nc(-c4ccccc4)nc4ccccc34)CC2)cc1`, the max response is -13.1%.

In the case of `O=S(=O)(c1ccc(Br)cc1)N1CCN(c2nc(-c3cccs3)nc3ccccc23)CC1`, the max response was -4.2%.

Regarding `O=[N+]([O-])c1ccccc1S(=O)(=O)N1CCN(c2nc(-c3cccs3)nc3ccccc23)CC1`, the max response is -3.63%.

(Values after PubChem BioAssay AID2577 (National Center for Advancing Translational Sciences (NCATS), 2010).)
